Source: PubChem BioAssay (DiRusso Lab, Biochemistry Department, University of Nebraska)
Only a selection was taken, and hits are over-represented in it overall.
Chlamy TAG: increases triacylglycerol in Chlamydomonas reinhardtii; Chlamydomonas reinhardtii TAG, Nile Red fluorescence, 72 h; calls only at 10 µM (by protocol); hit rate 0.84% among 44,000; AID 1159537; call rule not given here;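 further: hits raise Nile Red signal meaning more stored TAG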
Active calls of the source: *; i = inactive; + = active, no number.

SMILES	Chlamy TAG
C1=CC2CC1CC2CN1CCCCC1c1cccnc1 (centres undefined)	i
Cc1cccc(N2CCN(Cc3ccc(N(C)C)cc3)CC2)c1C	i
c1ccc(CCNCc2ccccn2)cc1	i
Cc1[nH]c2ccc(C(=O)O)cc2c1CCN	i
CCOc1cc(CN2CCN(c3ccccc3C)CC2)ccc1O	i
CN(CC#CC(C)(O)C1CC1)C1CCCCC1 (centres undefined)	i
Cc1ccccc1N1CCN(Cc2ccc([N+](=O)[O-])cc2)CC1	+
OCCN1CCN(Cc2ccc(F)c(F)c2)CC1	i
CCSc1nc2ccccc2c(=O)n1-c1ccccc1	i
O=c1c(CN2C[C@@H]3C[C@@H](C2)c2cccc(=O)n2C3)coc2ccc(Cl)cc12	i
Cc1ccccc1N1CCN(Cc2ccc(O)cc2)CC1	+
Cc1ccc(CN2CCN(c3ccc(F)cc3)CC2)cc1	+
Oc1ccc(CN2CCN(c3ccccc3Cl)CC2)cc1	+
Fc1ccc(CN2CCN(c3cccc(Cl)c3)CC2)c(F)c1	i
Cc1cccc(N2CCN(Cc3ccc([N+](=O)[O-])cc3)CC2)c1C	+
Oc1ccc(CN2CCN(c3ccccc3)CC2)cc1	+
CN(CCc1ccccc1)Cc1cccc(O)c1	i
CCc1ccc(CN2CCN(c3ccccc3OC)CC2)cc1	i
O=[N+]([O-])c1ccc(O)c(CN2CCN(Cc3ccccc3)CC2)c1	i
Cc1ccc(CN2CCN(CCO)CC2)cc1	+
CCOc1ccc(CN2CCN(c3cccc(Cl)c3)CC2)cc1	i
c1ccc(CCN2CCOCC2)cc1	i
O=c1c2ccccc2nc(/C=C/c2cc(Br)ccc2O)n1-c1cccc([N+](=O)[O-])c1	i
CCCCOc1ccc(CN2CCN(CC)CC2)cc1	i
CCc1ccc(CN2CCN(c3ccc([N+](=O)[O-])cc3)CC2)cc1	i
SMILES	Chlamy TAG
Cc1ccc(N2CCN(CCc3ccccc3)CC2)cc1	+
O=C(COc1ccccc1)N1CCN(Cc2ccc([N+](=O)[O-])cc2)CC1	i
Clc1cccc(CN2CCN(Cc3ccc4c(c3)OCO4)CC2)c1	i
COc1ccc(CN2CCN(c3ccccc3)CC2)cc1Br	i
O=[N+]([O-])c1cccc(CNCCc2c[nH]c3ccccc23)c1	i
CCN1CCN(Cc2cccc(Br)c2)CC1	i
Oc1cccc(CN2CCN(c3ccccc3Cl)CC2)c1	i
CN1CCN(Cc2ccc([N+](=O)[O-])cc2)CC1	i
Clc1ccc(N2CCN(Cc3ccc4c(c3)OCO4)CC2)cc1	+
Cc1cccc(N2CCN(Cc3cccc([N+](=O)[O-])c3)CC2)c1C	i
Cc1cccc(N2CCN(Cc3ccc(F)cc3)CC2)c1C	i
O=c1c2ccccc2nc(/C=C/c2ccc(F)cc2)n1-c1ccc([N+](=O)[O-])cc1	i
COc1cc(Br)c(CN2C[C@@H]3C[C@@H](C2)c2cccc(=O)n2C3)cc1OC	i
CCc1ccc(CN2CCN(C)CC2)cc1	i
COc1ccccc1N1CCN(Cc2ccc(C(C)C)cc2)CC1	i
COc1ccc(CN2CCN(c3cccc(OC)c3)CC2)cc1	i
c1ccc2c(CN3CCCCCCC3)c[nH]c2c1	i
CN1CCN(c2cc(N3CCCC3)ccc2[N+](=O)[O-])CC1	i
Clc1ccccc1N1CCN(Cc2ccccc2)CC1	i
O=c1cccc2n1C[C@H]1C[C@H]2CN(Cc2ccc3c(c2)OCO3)C1	i
Cc1ccccc1N1CCN(Cc2ccc(Cl)cc2)CC1	i
Oc1ccc(CN2CCN(c3cccc(Cl)c3)CC2)cc1	+
CCN1CCC(NC2C3CC4CC(C3)CC2C4)CC1 (centres undefined)	i
O=c1cccc2n1C[C@H]1C[C@H]2CN(Cc2cc(Cl)ccc2O)C1	i
CCCN1CCC(N2CCCCCCC2)CC1	i
CN1CCN(c2ccc(Cl)cc2[N+](=O)[O-])CC1	i
CC1CN(c2c(Cl)cccc2[N+](=O)[O-])CCN1 (centres undefined)	i
COc1ccc(N2CCN(Cc3ccc(Cl)cc3)CC2)cc1	+
C1CN(C2CCSC2)CCO1 (centres undefined)	i
C/C(=C\c1ccc(Cl)cc1)[N+](=O)[O-]	i
